In the library only some 2.1% were active in any assay of this set; here they are far more common.
Fh CTSL1 inh = cathepsin L1 inhibition, PFM18AAP counter-screen | recombinant F. hepatica cathepsin L1, Z-Leu-Arg-MCA fluorescence | inhibition, % at 5.96 µM | 300,000 tested, 0.49% active;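 active = inhibition above the mean of all tested compounds plus 3 SD, set per screening campaign, cut at about 17% in these data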;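 also: 0% = plate median of test compound wells and 100% = 1 µM Z-Phe-Ala-diazomethylketone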
Rin1-Abl PPI inh = blocks binding of human Rin1 to Abl; P00519+Q13671; TR-FRET Rin1/Abl binding, biochemical; inhibition, % at 7.35 µM; 360,000 tested, 0.4% active; AID 588664; in the data active = inhibition above about 5%, passing the limit was not always enough
PfM18AAP inh = PfM18AAP enzyme inhibition | recombinant PfM18AAP, H-Glu-NHMec fluorogenic cleavage | 290,000 tested, 1.2% active | AID 1822 | inhibition, % at 7.35 µM;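 active = inhibition above the campaign mean inhibition over all tested compounds plus 3 SD, cut at about 28% in these data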;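 also: 0% = plate median of test compound wells and 100% = 2 mM ZnCl2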
Calb FLC = C. albicans growth modulation with fluconazole; 300,000 tested, 0.57% active; growth inhibition, % (concentration not given with the values); C. albicans CaCi-2 (fluconazole-resistant clinical isolate) + fluconazole, Alamar Blue growth, 48 h; AID 1979;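 active = growth inhibition above about 58% in most replicates, limit read from the data, passing the limit was not always enough; inconclusive = exactly half the replicates above a set limit; inactive = most replicates below a set limit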;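 also: all wells also contain fluconazole at 8 µg/ml as a sub-toxic cotreatment; 0% = median of DMSO wells and 100% = median of geldanamycin control wells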
Starred values were filed as active, the others as inactive.

How did COc1ccccc1C(=O)NNC(=O)c1ccc(C)cc1 do in these assays?
Fh CTSL1 inh: 1; Rin1-Abl PPI inh: -2; PfM18AAP inh: -5; Calb FLC: 3

Results for CN1OC[C@@H]2CN(Cc3cc(Cl)cc(Cl)c3)[C@H](c3cccc(-c4ccc(C#N)cc4)c3)C[C@@H]21 ?
Rin1-Abl PPI inh: 1

How did O=C(O)CCC(=O)Nc1ccc(NC(=O)c2ccc(Cl)cc2Cl)c(Cl)c1 do in these assays?
Fh CTSL1 inh: 2; Rin1-Abl PPI inh: 4; PfM18AAP inh: -3; Calb FLC: -3

Results for CCN(CC)C(=O)CSc1nc2[nH]ncc2c(=O)[nH]1 ?
Fh CTSL1 inh: -2; Rin1-Abl PPI inh: 0; PfM18AAP inh: 5; Calb FLC: 16

How did Cc1c(CCOC(=O)C23CC4CC(CC(C)(C4)C2)C3)sc[n+]1Cc1ccccc1 do in these assays?
Fh CTSL1 inh: -1; Rin1-Abl PPI inh: -1; PfM18AAP inh: -6; Calb FLC: 101*

What do the screens show for `Cn1c(-c2c(N)n(CCc3ccccc3)c3nc4ccccc4nc23)nc2ccccc21`?
Fh CTSL1 inh: -2; Rin1-Abl PPI inh: -4; PfM18AAP inh: 2; Calb FLC: 94*

Results for S=C(NCCOCCOCCNC(=S)Nc1ccccc1)Nc1ccccc1 ?
Fh CTSL1 inh: -1; Rin1-Abl PPI inh: 2; PfM18AAP inh: 28*; Calb FLC: -10

What do the screens show for `O=C(NCc1ccco1)c1cccnc1-c1nc2ccccc2s1`?
Fh CTSL1 inh: -2; Rin1-Abl PPI inh: -8; PfM18AAP inh: 31*; Calb FLC: -5

What do the screens show for `O=C1NC2(CCC3(CC2)OCCO3)NN1c1ccccc1`?
Fh CTSL1 inh: 0; Rin1-Abl PPI inh: 5; PfM18AAP inh: -8; Calb FLC: 120*

Results for O=C(NNS(=O)(=O)c1ccc(Br)cc1)c1csnn1 ?
Rin1-Abl PPI inh: 4; PfM18AAP inh: 30*

Results for Nn1c(COc2ccccc2)nc2ccccc2c1=O ?
Fh CTSL1 inh: 2; Rin1-Abl PPI inh: 1; PfM18AAP inh: -3; Calb FLC: -5

What do the screens show for `CN(c1ccc(C(=O)Nc2ccc(F)cc2F)cc1)S(=O)(=O)c1ccccc1`?
Fh CTSL1 inh: 2; Rin1-Abl PPI inh: 2; PfM18AAP inh: -10; Calb FLC: 10

Results for CCOc1ccc(N)c(SSc2cc(OCC)ccc2N)c1 ?
Fh CTSL1 inh: -2; Rin1-Abl PPI inh: 0; PfM18AAP inh: 43*; Calb FLC: -5

Results for Cc1ccc(N2NC(=O)/C(=C/c3ccc(-c4ccc(Cl)c(C(=O)O)c4)o3)C2=O)cc1C ?
Fh CTSL1 inh: -1; Rin1-Abl PPI inh: 1; PfM18AAP inh: 6; Calb FLC: 2

What do the screens show for `O=C(NCCOc1nc(N2CCCCC2)nc(N2CCOCC2)n1)Nc1ccccc1`?
Fh CTSL1 inh: 1; Rin1-Abl PPI inh: 1; PfM18AAP inh: -1; Calb FLC: 1

How did Cc1ccc(-c2nnn(CC(=O)N(CC(=O)NC3CCCCC3)c3cnc4ccccc4c3)n2)o1 do in these assays?
Fh CTSL1 inh: 1; Rin1-Abl PPI inh: -3; PfM18AAP inh: 32*; Calb FLC: 10

How did CCn1c(=O)n(CC)c2cc(N3CCCC3)c(NC(=O)c3cccc(C)c3)cc21 do in these assays?
Fh CTSL1 inh: 3; Rin1-Abl PPI inh: 3; PfM18AAP inh: 27; Calb FLC: 3

What do the screens show for `CC(=O)NS(=O)(=O)c1ccc(NC(=O)c2ccc3c(c2)NC(=O)CS3)cc1`?
Rin1-Abl PPI inh: 2

How did CC(C)N1CCc2c(sc(NC(=O)c3cc4cc([N+](=O)[O-])ccc4s3)c2C(N)=O)C1 do in these assays?
Rin1-Abl PPI inh: -1; PfM18AAP inh: 0; Calb FLC: 27

How did Cc1nnc(SC(C)C#N)n1-c1ccccc1 (centres undefined) do in these assays?
Fh CTSL1 inh: 0; Rin1-Abl PPI inh: 2; PfM18AAP inh: -8; Calb FLC: -2

How did Cc1ccc(NC(=O)C2(C)CCN2C(=O)CC(c2ccccc2)c2ccccc2)cc1 (centres undefined) do in these assays?
Rin1-Abl PPI inh: 0

Results for O=C1NCCN1C(=O)c1ccco1 ?
Fh CTSL1 inh: 21*; Rin1-Abl PPI inh: 1; PfM18AAP inh: 2; Calb FLC: -17

How did O=C(NNC(=O)c1ccncc1)NC1CCCCC1 do in these assays?
Fh CTSL1 inh: 0; Rin1-Abl PPI inh: 1; PfM18AAP inh: -4; Calb FLC: -6

What do the screens show for `Cc1ccc2c(c1)N(CC(=O)NC1CCCC1)C(=O)CO2`?
Fh CTSL1 inh: 1; Rin1-Abl PPI inh: -3; PfM18AAP inh: -3; Calb FLC: 5

What do the screens show for `Cc1scc(C(=O)N/N=C/c2ccc(Cl)s2)c1C`?
Fh CTSL1 inh: 1; Rin1-Abl PPI inh: 2; PfM18AAP inh: -1; Calb FLC: -1

How did C/C(=N\O)c1cc(Cl)cc(Cl)c1O do in these assays?
Fh CTSL1 inh: -5; Rin1-Abl PPI inh: -3; PfM18AAP inh: 4; Calb FLC: 77*

Results for COC(=O)c1ccc(NC2CC(=O)N(c3ccccc3C)C2=O)cc1 (centres undefined) ?
Fh CTSL1 inh: -3; Rin1-Abl PPI inh: -1; PfM18AAP inh: -5; Calb FLC: -6

Results for O=C(CC1Sc2ncnn2C1=O)Nc1ccc(Cl)cc1 (centres undefined) ?
Fh CTSL1 inh: 3; PfM18AAP inh: 30*; Calb FLC: 20

What do the screens show for `CNc1cncc(-c2ccc(CN3CCOCC3)cc2)n1`?
Rin1-Abl PPI inh: -8

How did O=C(c1cc(-c2ccccc2)n[nH]1)N1CCc2c([nH]c3ccccc23)C1c1ccccn1 (centres undefined) do in these assays?
Fh CTSL1 inh: 1; Rin1-Abl PPI inh: 3; PfM18AAP inh: 6; Calb FLC: 98*

How did Cc1ccc(NC(=O)Nc2cc(S(=O)(=O)N(C)C)ccc2C)cc1 do in these assays?
Fh CTSL1 inh: 18*; Rin1-Abl PPI inh: 0; PfM18AAP inh: 4; Calb FLC: -15

How did O=C(NNC(=O)c1cc2ccccc2cc1O)NC1CCCCC1 do in these assays?
Rin1-Abl PPI inh: 0; PfM18AAP inh: 29*; Calb FLC: inconclusive

Results for O=Cc1ccc(OCC(=O)NCC2CCCO2)cc1 (centres undefined) ?
Fh CTSL1 inh: 4; Rin1-Abl PPI inh: 3; PfM18AAP inh: -15; Calb FLC: 20

What do the screens show for `O=C(CN1CCN(C(=O)N2CCOCC2)CC1)Nc1cc(Cl)ccc1Cl`?
Fh CTSL1 inh: 1; Rin1-Abl PPI inh: 1; PfM18AAP inh: -9; Calb FLC: -4

Results for CC(C)(C)c1ccc(-n2nc(C#N)c(Cl)cc2=O)cc1 ?
Rin1-Abl PPI inh: 8; PfM18AAP inh: -13; Calb FLC: 86*

How did CCC(C)c1ccc(O)c(NC(=S)NC(=O)c2cccnc2)c1 (centres undefined) do in these assays?
Fh CTSL1 inh: -3; Rin1-Abl PPI inh: 5; PfM18AAP inh: 19; Calb FLC: 82*

How did Cc1ccc(S(=O)(=O)/C(=C/Cl)NC(=O)c2ccccc2)cc1 do in these assays?
Fh CTSL1 inh: 97*; Rin1-Abl PPI inh: -2; PfM18AAP inh: -8; Calb FLC: -2

Results for Cc1ccccc1N1C(=O)CC(Nc2ccc3c(c2)OCO3)C1=O (centres undefined) ?
Fh CTSL1 inh: 1; Rin1-Abl PPI inh: 1; PfM18AAP inh: 30*; Calb FLC: inconclusive

Results for O=C(O)c1ccc(S(=O)(=O)/N=C2\C=C(Nc3ccccc3F)C(=O)c3ccccc32)cc1 ?
Fh CTSL1 inh: 80*; Rin1-Abl PPI inh: 3; PfM18AAP inh: 12; Calb FLC: -7
